Shown is part of a subset that was picked to be rich in hits.
TDP1 block: qHTS Assay for Inhibitors of Tyrosyl-DNA Phosphodiesterase (TDP1); hit rate 0.28% among 350,000; recombinant TDP1, AlphaScreen DNA substrate cleavage; Potency, µM (top dose mostly 130 µM), for inactives: at the highest dose activity change, negative = inhibition, hits mostly inhibitors; further: nearly all actives have a fitted effect of over 40% in size
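Recombinant E. coli-expressed Tdp1 (1 nM) preincubated with compound 15 min at RT, then 5'-biotin/3'-phosphotyrosine-FITC DNA substrate (15 nM) added for 5 min. AlphaScreen beads (10 ug/ml) added, 10 min RT; tyrosine-FITC cleavage read as signal loss.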
L3MBTL1 block: qHTS Assay for the Inhibitors of L3MBTL1; AlphaScreen L3MBTL1–H3K9me1 peptide binding; Potency, µM (highest dose often 57.1 µM), without a hit: at the top dose activity, negative = inhibition, most hits filed as inhibitors; hit rate 0.66% among 230,000; further: nearly all actives have a fitted effect of over 60% in size
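AlphaScreen assay: L3MBTL1 (50 nM final) was preincubated 30 min at room temperature with biotinylated H3(1-15)K9me1 peptide (75 nM final), then 30 min with library compounds; streptavidin donor and nickel chelate acceptor beads (10 ug/mL final) added, 30 min dark.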
BLM inh: qHTS Assay for Inhibitors of Bloom's syndrome helicase (BLM). Potency, µM (titrated, usually from 56.1 µM), for the others: at the highest dose activity change, negative = inhibition, hits mostly inhibitors. AID 2528, 2010. hit rate 0.2% among 350,000. RecQ-like DNA helicase BLM (Homo sapiens), P54132. recombinant BLM DNA unwinding, fluorescence dequenching;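 further: plate controls were vehicle for no effect and no enzyme for full effect; nearly all actives have a fitted effect of over 35% in size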
JMJD2E inh: qHTS Assay for Inhibitors of Human Jumonji Domain Containing 2E (JMJD2E); JMJD2E catalytic domain, FDH-coupled NADH fluorescence (FDH is formaldehyde dehydrogenase); Potency, µM (series often up to 57.1 µM), for inactives: top-dose activity change, negative = inhibition, most hits filed as inhibitors; hit rate 1.6% among 230,000; AID 2147, 2009; active means well fitted inhibition curve with a large enough effect, not every such curve was filed as active; inconclusive means small, poorly fitted or top-dose-only effect, or another doubt; inactive means no such curve, though single readings can be large or run the other way;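 further: 0% = wells with enzyme and -100% = buffer wells without enzyme; nearly all actives have a fitted effect of over 50% in size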
APE1 inh-1: qHTS Assay for Inhibitors of the Human Apurinic/apyrimidinic Endonuclease 1 (APE1); hit rate 0.35% among 350,000; recombinant APE1, TAMRA/BHQ-2 abasic DNA cleavage fluorescence; AID 2517, 2012; DNA repair nuclease/redox regulator APEX1 (Homo sapiens), P27695; Potency, µM (highest dose often 65.8 µM), without a hit: at the top dose activity change, negative = inhibition, usual class: inhibitors;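 further: plate controls were vehicle for no effect and reference inhibitor for full effect; nearly all actives have a fitted effect of over 55% in size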
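Quantitative HTS: incision of a TAMRA/BHQ-2 double-stranded substrate bearing a tetrahydrofuran abasic site by 0.75 nM APE1 raises fluorescence. Substrate 50 nM final, added after 15 min compound preincubation at room temperature; progress as third-minus-first kinetic read difference.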
RECQ1 helicase: qHTS Assay for Inhibitors of RecQ-Like Dna Helicase 1 (RECQ1) | AID 2549, 2010 | hit rate 0.54% among 240,000 | RECQ1 DNA unwinding, red fluorescence kinetic read | ATP-dependent DNA helicase Q1 (Homo sapiens), P46063 | Potency, µM (series often up to 57.3 µM), for the others: at the highest dose activity, negative = inhibition, most hits filed as inhibitors;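 further: plate controls were vehicle for no effect and no enzyme for full effect; nearly all actives have a fitted effect of over 30% in size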
Target sequence (P46063 whole entry, looked up): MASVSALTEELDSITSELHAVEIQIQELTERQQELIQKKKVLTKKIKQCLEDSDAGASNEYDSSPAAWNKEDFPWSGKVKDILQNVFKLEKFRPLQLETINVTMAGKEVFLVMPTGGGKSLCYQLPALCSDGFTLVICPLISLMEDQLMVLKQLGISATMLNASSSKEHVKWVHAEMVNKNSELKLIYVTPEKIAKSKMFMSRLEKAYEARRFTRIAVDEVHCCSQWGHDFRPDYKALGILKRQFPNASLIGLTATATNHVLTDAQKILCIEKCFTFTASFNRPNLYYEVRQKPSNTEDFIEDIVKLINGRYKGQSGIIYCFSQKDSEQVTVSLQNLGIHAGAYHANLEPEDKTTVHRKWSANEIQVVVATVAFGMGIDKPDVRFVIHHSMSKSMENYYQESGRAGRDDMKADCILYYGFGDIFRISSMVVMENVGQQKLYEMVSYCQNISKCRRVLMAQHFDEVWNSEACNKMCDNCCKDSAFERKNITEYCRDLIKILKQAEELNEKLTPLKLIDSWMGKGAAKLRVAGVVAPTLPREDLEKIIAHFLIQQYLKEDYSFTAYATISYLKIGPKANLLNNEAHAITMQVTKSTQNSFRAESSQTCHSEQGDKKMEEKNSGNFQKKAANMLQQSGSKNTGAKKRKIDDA
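RECQ1T1 50 nM; forked duplex (20 bp + 30-nt ss tails) 200 nM, ATP 2 mM final; pH 8.0, 2 mM MgCl2, 2.5 ug/ml poly(dI-dC); 15 min compound preincubation; discontinuous kinetic read over 2 h at RT.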
APE1 dye cs: Counterscreen for APE1 Inhibitors: Fluorescent Dye Displacement Assay. AID 2564, 2010. Potency, µM (highest dose often 28.5 µM), without a hit: at the top dose activity change, negative = inhibition, hits mostly inhibitors. hit rate 7% among 480. DNA fluorescent dye displacement counterscreen, fluorescence. shares compounds with APE1 inh-1;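 further: loss of thiazole orange fluorescence as the dye is displaced from duplex DNA; 0% = ThO with dsDNA and no compound and -100% = ThO without dsDNA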
Endo IV inh: Counterscreen for APE1 Inhibitors: qHTS Assay for Inhibitors of Endonuclease IV | shares compounds with APE1 inh-1 | E. coli Endo IV, fluorogenic AP-site DNA cleavage | Potency, µM (doses to about 27.1 µM), for inactives: at the top dose activity change, negative = inhibition, usual class: inhibitors | hit rate 4% among 560 | AID 2565, 2010;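 further: plate controls were uninhibited enzyme wells for no effect and no enzyme buffer wells for full effect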
APE1 inh-2: Confirmation qHTS Assay for Inhibitors of the Human Apurinic/apyrimidinic Endonuclease 1 (APE1). hit rate 44% among 750. shares compounds with APE1 inh-1. purified APE1, fluorogenic abasic-site DNA cleavage. Potency, µM (highest dose often 57.1 µM), for the others: top-dose activity change, negative = inhibition, usual class: inhibitors; further: nearly all actives have a fitted effect of over 30% in size
APE1 FP inh: qHTS FP-Based Assay for Inhibitors of the Human Apurinic/apyrimidinic Endonuclease 1 (APE1); shares compounds with APE1 inh-1; APE1 binding to TAMRA-labelled double-stranded DNA, fluorescence polarization displacement; Potency, µM (top dose mostly 28.5 µM), inactives show top-dose activity, negative = inhibition, usual class: inhibitors; hit rate 7% among 480; AID 2573, 2010
Numbers without * were called inactive; i = inactive; ? = inconclusive; / = no result shown; ! = repeats disagree; [ ] = another dose, or the depositor's remark. Unless noted, the call rests on the fitted dose curve; in most records, active means well fitted curve in the direction sought with a large enough effect; inconclusive means small, poorly fitted or top-dose-only effect, or another doubt; inactive means no such curve, though single readings can be large; an effect the other way counts as inactive or inconclusive. Unless noted, on the % scale 0 is the no-effect control and ±100 the full control effect; potency means the concentration at half of the fitted maximal effect.

SMILES	TDP1 block	L3MBTL1 block	BLM inh	JMJD2E inh	APE1 inh-1	RECQ1 helicase	APE1 dye cs	Endo IV inh	APE1 inh-2	APE1 FP inh
O=C1CC(c2ccccc2)Oc2cc(O)cc(O)c21 (centres undefined)	/	/	-5%	-2%	?	i	/	/	/	/
O=C1CCCC(O)=C1N=Nc1cccc(C(=O)O)c1	?	8.9µM*	-2%	?	10µM*	32µM*	0%	79%	13µM*	-14%
O=C1CC(c2ccc(O)c(O)c2)Oc2cc(O)cc(O)c21 (centres undefined)	-6%	/	4%	28µM*	13µM*	?	-8%	30%	?	6%
O=C1c2ccc(O)c(O)c2C(=O)c2c(O)ccc(O)c21	/	/	-27%	3.5µM*	3.2µM*	32µM*	/	14µM*	4µM*	/
O=c1cc(-c2ccc(O)c(O)c2)oc2c1ccc1ccccc12	-4%	-10%	/	/	-14%	/	/	/	/	/
CCN(CC)C(=O)c1nn(-c2ccc(OC)cc2)c(=O)c2c(N)scc12	-4%	/	/	/	/	/	/	/	/	/
CCN(CC)CCCCn1c(-c2ccccc2)nc2c(NCCOC)nc(C)nc21	3%	/	7%	?	-8%	i	/	/	/	/
CCN(CC)c1ccc(-c2nnc(SCC(=O)Nc3ccccc3C#N)n2-c2ccccc2)cc1	0%	-15%	-12%	?	?	-20%	4%	?	?	9%
O=C(O)CC[C@@H](C(=O)O)N1C(=O)c2ccccc2C1=O	-13%[56.1 µM]	/	0%	?	?	-5%	-4%	6%	?	-2%
Cc1cccc(C)c1NC(=O)CN1C(=O)S/C(=C\c2cccn2-c2cccc(C(=O)O)c2)C1=O	/	-9%	-19%	-10%	-11%	-6%	/	/	/	/
COc1ccc(-c2nc3ccc(Cl)cc3c(=O)n2Cc2ccccc2)cc1COc1ccc(NC(C)=O)cc1	0%	/	/	/	/	/	/	/	/	/
O=C(O)c1cc(O)c2c(c1)C(=O)c1cc(O)cc(O)c1C2=O	/	2.5µM*	-6%	-19%	25µM*	?	13µM*	?	14µM*	5µM*
CCn1c(SCC(=O)NCc2ccco2)nnc1-c1cccs1	50µM*	0%[11.4 µM]	-20%	?	35µM*	-5%	?	-2%	?	-14%
Cc1ccc(S(=O)(=O)Nc2ccc(N3CCOCC3)cc2)cc1	2%	/	-1%	0%	3%	1%	/	/	/	/
Cc1cc2oc(C(=O)Nc3ccc(S(N)(=O)=O)cc3)cc(=O)c2cc1C	4%	/	-7%	/	/	/	/	/	/	/
CCc1cc2c(nc1CC)CCN(CC/C(C)=N/O[C@@H](C)c1cn([C@@H]3COC[C@@H]3O)nn1)C2	9%[21 µM]	/	2%[12.4 µM]	/	25%[12.4 µM]	1%[11.5 µM]	/	/	/	/
COc1ccc(COC(=O)N/N=C2/C[C@@H](O)[C@@H](O)[C@@H]3[C@@H]4C(=O)N(Cc5ccccc5)C(=O)[C@H]4CC[C@@H]23)cc1	12%[21 µM]	/	2%[12.4 µM]	/	12%[12.4 µM]	i[11.5 µM]	/	/	/	/
Cc1noc(C)c1-c1ccc2ncnc(NCc3cccs3)c2c1	/	/	-9%	/	14µM*	3%	?	-52%[57.1 µM]	32µM*	36%[57.1 µM]
COC(=O)N1CCN(/[N+]([O-])=N/Oc2ccc([N+](=O)[O-])cc2[N+](=O)[O-])CC1	9%	/	-1%	/	2%	i	/	/	/	/
Cc1c(C)c2cc(Cl)c(O)c(CN(C)C)c2oc1=O	7%	3%	0%	?	-4%	0%	/	/	/	/
CN=c1scc(C)n1/N=C/c1ccc(O)c(O)c1O	-2%	/	?	7.9µM*	7.1µM*	10µM*	?	93%	14µM*	8%
CC(C)[N+](C)(CCOC(=O)C1c2ccccc2Oc2ccccc21)C(C)C	3%	6%	10%	-9%	8.9µM*!	?	/	-7%[57.1 µM]	-34%	/
CCOc1cc(CNc2ccc(N(C)C)cc2)cc(Br)c1OCC(=O)NC(C)(C)C	6%	?	-21%	?	-9%	-15%	/	/	/	/
